# According to PubChem BioAssay (NCI):
# “And” between values parts separate entries of the source, which are not always exact repeats. Equal values may be shown once. The panel holds about 83,000 compounds, 20% with a hit somewhere; the sample as a whole holds those more often.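 Growth was measured after 48 h exposure to one concentration of compound in 96-well plates. Values under 10 count as active.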 The source made the active and inactive calls.
# System: UACC-62 melanoma
# Assay: NCI-60 one-dose screen, 48 h (100 = growth as untreated, 0 = no growth, -100 = all killed)
# Settings: 1 µM
# Method: Growth inhibition of the UACC-62 human tumor cell line is measured as a screen for anti-cancer activity. Cells are grown in 96 well plates and exposed to the test compound for 48 hours. Compounds are tested at a single concentration, which is 10^-5 M for most compounds. The reported endpoint is percent growth (GI% or GIPRCNT), where numbers from 0 - 100% represent growth inhibition, and numbers from -100% - 0 represent cell death. For example, a value of 40 represents 60% growth inhibition. A value of 0 means no net growth occurred over the course of the experiment. A value of -40 indicates 40% of cells at the beginning of the experiment died by the end of the experiment. A value of -100 means all cells are dead at the end of the experiment.
# NCI-60 Human Tumor Cell Lines Screen was performed using the standard one-dose NCI protocol, which is described in more detail at https://dtp.cancer.gov/discovery_development/nci-60/default.htm.
# Compounds with GIPRCNT values below 10 were considered active. Activity score was based on GIPRCNT using the following formula: […]
# Score is 0 for GIPRCNT values of 100 or above, 50 for GIPRCNT values of 0, and 100 for GIPRCNT values of -100.
row,Compound,growth
1,CNC(=O)c1cc(Oc2ccc(CC(=O)Nc3cc(C(C)(C)C)nn3C)cc2)ccn1,62.2% (inactive)

# Same assay, conditions: 10 µM
row,Compound,growth
1,Cc1[nH]c(-c2nc3ccccc3[nH]2)c(C)c1C(=O)NC(C)C1CCCCC1 (stereo not given),78.1% (inactive)
2,O=C(O)c1sccc1O,56.5% (inactive)
3,CNC(=O)c1cc(Oc2ccc(CC(=O)Nc3cc(C(C)(C)C)nn3C)cc2)ccn1,42% (inactive)

# Same assay, conditions: 10 µM unless noted
row,Compound,growth
1,COc1ccc(CCN(C)CCCC(C#N)(c2ccc(OC)c(OC)c2)C(C)C)cc1OC (stereo not given),106% (inactive) and 97% (inactive) and 101% (inactive)
2,O=C(c1ccc(Cl)cc1)C(NCCO)c1ccc(Cl)cc1 (stereo not given),85.3% (inactive) and 79.9% (inactive)
3,Oc1c(Cl)cc(Cl)cc1Sc1cc(Cl)cc(Cl)c1O,19.1% (inactive) and -29% (active) and 50.2% (inactive)
4,CCCCCn1sc(=O)n(Cc2ccc(CNC(=O)C(C)c3ccc(CC(C)C)cc3)cc2)c1=O (stereo not given),96.9% (inactive) and -65.1% (active)
5,O=c1c2ccccc2nc2n1Cc1nc3ccccc3c(=O)n1C2,95.6% (inactive) and 98.9% (inactive)
6,Cc1ccc(/C=C2/N=C(N/N=C\c3ccccc3)NC2=O)cc1,28.2% [100 µM] (inactive) and 56.4% [100 µM] (inactive)
7,COC(=O)[C@H]1CCCN1C(=O)C1CCCN1C(=O)[C@@H](Cc1ccccc1)NC(=S)Nc1cc(C(F)(F)F)cc(C(F)(F)F)c1 (stereo not given in full),94.7% (inactive) and 90.3% (inactive)
8,COc1ccc2cc(CN3CCC(C4CCNCC4)CC3)ccc2c1,-93.1% [100 µM] (active) and -100% [100 µM] (active)
9,C[N+](C)(C)CN1C(=O)c2ccccc2C1=O,101% (inactive)
10,O=C(O)C1(C(=O)O)CCC1.[NH2-].[NH2-].[Pt+2],96.1% (inactive) and 95.3% (inactive)
11,COC(=O)C1=CO[C@@H](OC2OC(CO)C(O)C(O)C2O)[C@H]2[C@@H](C)[C@@H](O)[C@@H](O)[C@@H]12 (stereo not given in full),89.9% [100 µM] (inactive) and 99.1% [100 µM] (inactive)
12,NC(=S)Nc1[nH]c(=S)nc2c1SC1=N/C(=C\c3ccco3)C(=O)N12,25.1% [100 µM] (inactive) and 18.6% [100 µM] (inactive)
13,COC(=O)C(=O)C(C(=O)C(=O)Nc1ccc(Cl)c(Cl)c1)c1nc2ccc(C(=O)c3ccccc3)cc2[nH]c1=O (stereo not given),43.9% [100 µM] (inactive) and 6.66% [100 µM] (active)
14,CCC(O)c1ccccc1 (stereo not given),111% (inactive) and 97.7% (inactive)
15,C[C@]12CC[C@@H]3c4ccc(OS(N)(=O)=O)cc4CC[C@H]3[C@@H]1CCC2=O,9.29% [100 µM] (active) and 48.3% [100 µM] (inactive)
16,CSc1nc(Br)nc2ncn(C3CC(Oc4ccc(C)cc4)C(COc4ccc(C)cc4)O3)c12 (stereo not given),84.5% [100 µM] (inactive) and -65.3% [100 µM] (active)
17,N#CC(=S)Nc1ccc(F)cc1,8.57% [100 µM] (active) and 0.965% [100 µM] (active)

row,Compound,growth
1,COc1cc(C(=O)c2ccc3c(c2)OCO3)cc(OC)c1OC,42.4% (inactive) and 22.9% (inactive)
2,CC(CN=Cc1ccccc1O)N=Cc1ccccc1O (stereo not given),107% (inactive) and 105% (inactive)
3,N/C(=N\N=C\c1ccc2c(c1)OCO2)N/N=C\c1ccc2c(c1)OCO2,112% (inactive) and 90.7% (inactive)
4,CC(/C=N/N1C(=O)c2ccccc2C1=O)c1ccccc1 (stereo not given),111% (inactive)
5,CCN(CC)CCC(CNc1c2ccc([N+](=O)[O-])cc2nc2cc(OC)c(OC)cc12)c1ccccc1 (stereo not given),-78.6% (active) and -100% (active)
6,C=C(C)C1CC2(C)C(C)CC(OC(=O)/C(C)=C\C)CC2C(OC(=O)/C(C)=C\C)C1O (stereo not given),5.5% [100 µM] (active)
7,NC(=S)N/N=C(\c1ccc(Br)cc1)C1CC1,98.4% (inactive)
8,Nc1n[nH]c(=S)n1-c1ccc(Cl)cc1,96.2% (inactive)
9,CCN(CC)CCCC(C)Nc1cnc(C(=O)Nc2cc(F)cc3cccnc23)cn1 (stereo not given),0.997% (active) and 17.5% (inactive)
10,NC(=S)NN=C1CCC(C2CCCCC2)CC1 (stereo not given),79.6% (inactive) and 88.3% (inactive)
11,C/C(=N\NC(=O)c1ccncc1)c1ccccc1O,22% (inactive) and 30.6% (inactive)
12,COC(=O)c1nc(N)nc(C(=O)OC)c1C(=O)c1ccc(OC)cc1,102% (inactive) and 35% (inactive)
13,COc1ccc(C)cc1NC(=S)C#N,74.4% [100 µM] (inactive) and 31.4% [100 µM] (inactive)
14,Cn1c(=O)n(-c2ccc(C(C)(C)C#N)cc2)c2c3cc(-c4cnc5ccccc5c4)ccc3ncc21,-18.9% (active) and -20.3% (active)
15,CC(=Nc1ccncc1)C(C)=Nc1ccncc1,-98.5% [100 µM] (active) and -100% [100 µM] (active)
16,O=C(Cc1cccc2ccccc12)N/N=C/c1ccc2c(c1)CCC2,54.3% (inactive)

# Same assay, conditions: 30 µM
row,Compound,growth
1,CNC(=O)c1cc(Oc2ccc(CC(=O)Nc3cc(C(C)(C)C)nn3C)cc2)ccn1,56.3% (inactive)

# Same assay, conditions: 100 µM
row,Compound,growth
1,Cc1[nH]c(-c2nc3ccccc3[nH]2)c(C)c1C(=O)NC(C)C1CCCCC1 (stereo not given),-96.5% (active)
2,O=C(O)c1sccc1O,0.233% (active)
